FBW7 activator = human FBW7 E3 ligase activation, primary screen; AlphaScreen FBW7–phospho-cyclin E peptide binding, activator screen; normalized activity (activation), % at 26.1 µM; 650,000 compounds, 0.13% hits; AID 1259310; in the data active = normalized activity above about 1.9%;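 note: purified mutant Fbw7 with reduced substrate affinity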
Target sequence (Q969H0 whole entry, looked up): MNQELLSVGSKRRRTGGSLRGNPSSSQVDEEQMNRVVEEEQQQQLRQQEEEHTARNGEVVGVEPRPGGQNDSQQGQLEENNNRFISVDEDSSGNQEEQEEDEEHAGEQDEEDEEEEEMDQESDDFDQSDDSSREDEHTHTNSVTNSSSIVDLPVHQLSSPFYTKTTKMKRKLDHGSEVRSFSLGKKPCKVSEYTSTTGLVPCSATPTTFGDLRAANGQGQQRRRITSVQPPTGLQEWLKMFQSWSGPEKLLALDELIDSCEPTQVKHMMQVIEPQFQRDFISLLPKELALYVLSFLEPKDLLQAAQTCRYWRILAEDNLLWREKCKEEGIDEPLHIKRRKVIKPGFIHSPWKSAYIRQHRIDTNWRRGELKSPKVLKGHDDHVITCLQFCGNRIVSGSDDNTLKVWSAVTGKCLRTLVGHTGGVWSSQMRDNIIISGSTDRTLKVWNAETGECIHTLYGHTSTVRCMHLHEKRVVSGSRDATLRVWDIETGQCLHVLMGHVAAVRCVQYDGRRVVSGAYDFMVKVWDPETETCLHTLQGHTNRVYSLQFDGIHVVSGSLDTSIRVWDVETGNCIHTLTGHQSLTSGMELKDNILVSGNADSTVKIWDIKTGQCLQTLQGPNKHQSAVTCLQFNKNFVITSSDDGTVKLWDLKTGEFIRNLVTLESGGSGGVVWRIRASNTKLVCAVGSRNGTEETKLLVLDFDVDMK
GPR151 activ = activates the human receptor GPR151; AID 1508602; 650,000 compounds, 1% hits; Q8TDV0; activation, % at 11.2 µM; PathHunter beta-arrestin GPR151 cells, luminescence; in the data active = activation above about 4.9%
MITF primary = inhibitors of human MITF; O75030; AlphaScreen MITF homodimerization, bead proximity signal; inhibition, % at 2.6 µM; 650,000 compounds, 0.91% hits; in the data active = inhibition above about 50%
TEAD-YAP inh = TEAD-YAP interaction inhibition | 640,000 compounds, 1.4% hits | inhibition, % at 9.12 µM | HEK-TIYL cells, TEAD-Gal4/YAP UAS-luciferase luminescence; in the data active = inhibition above about 32%
GPR151 conf act = human GPR151 activation, confirmation screen; shares compounds with GPR151 activ; GPR151 PathHunter beta-arrestin cells, luminescence, 90 min; % of EA-reagent control over plate median; activation, % at 11.2 µM; 6,700 tested, under 10 active;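 active = mean percent activation across replicates above the confirmation screen cutoff of 4.91%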
GPR119 ag = counter-screen for GPR151 activators: effect on human GPR119 | AID 1508611 | 6,700 compounds, 0.3% hits | GPR119 PathHunter beta-arrestin cells, luminescence, 90 min; 0 = compound-well median, 100 = enzyme-acceptor control | activation, % at 11.2 µM | shares compounds with GPR151 activ;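 active = mean percent activation in the counterscreen above 29.09%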;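 note: counterscreen on off-target GPR119 to flag nonselective hits from the GPR151 activator screen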
Each line names hits and unclear results; the compound was inactive in the other large screens (follow-up assays come after a bar, where shown); ! = a repeat was not active. Hits are enriched below; roughly 3.5% of the tested compounds scored in any of these assays.

O=C(COC(=O)c1ccc([N+](=O)[O-])cc1[N+](=O)[O-])c1ccccc1	none
CCOc1ccc(N2C(=O)CC(Sc3ncccc3C(=O)O)C2=O)c([N+](=O)[O-])c1 (stereo unspecified)	none
O=C(Nc1ccncc1)c1cc(-c2ccncc2)nc2ccccc12	GPR151 activ 5.2 | GPR151 conf act inactive | GPR119 ag inactive
CCOc1ccc(/C=N/NC(=O)c2cccs2)cc1	none
COc1ccc(Cl)cc1NC(=O)c1cc2n(n1)C(C(F)(F)F)CC(c1ccc(C)cc1)N2 (stereo unspecified)	none
CS(=O)(=O)N(CC(=O)NC1CC1)c1ccc(F)c(Cl)c1	GPR151 activ 5.6 | GPR151 conf act inactive | GPR119 ag inactive
O=C(/C=C/Nc1ccc(O)cc1)c1ccc(Cl)cc1	none
Fc1ccccc1NC(=S)NCCN1CCOCC1	none
CO[C@H]1C=CO[C@@]2(C)Oc3c(C)c(O)c4c(O)c(c5c(c4c3C2=O)NC2(CCN(CC(C)C)CC2)N=5)=NC(=O)/C(C)=C\C=C[C@H](C)[C@H](O)[C@@H](C)[C@@H](O)[C@@H](C)[C@H](OC(C)=O)[C@@H]1C	none
COc1ccc2sc(C)[n+](CC(=O)O)c2c1	none
Nc1nc(-c2ccc(C(=O)NC3CC3)cc2)nc2c1ncn2C1CCCCC1	GPR151 activ 6.2 | GPR151 conf act inactive | GPR119 ag inactive
CCS(=O)(=O)c1ccc2oc(=O)c(/C=C(\O)c3sc(C)nc3C)nc2c1	none
CC(=O)Nc1ccc(NC(=O)c2ccc3nc(-c4ccc(C(=O)NC5CC5)cc4)sc3c2)cc1	GPR151 activ 11 | GPR151 conf act inactive | GPR119 ag inactive
COc1c(Cl)cc(C(=O)Nc2cccc(C(=O)O)c2)cc1Cl	GPR151 activ 5.7 | GPR151 conf act inactive | GPR119 ag inactive
Cc1ccc2[nH]c(=O)c(CN(CC3CCCO3)S(=O)(=O)c3ccccc3)cc2c1 (stereo unspecified)	none
C=C/C(C)=C(\C=C(C)C)N(C(C)=O)C1=NCCCS1	none
Cc1ccc(CN2CCN(C/C=C/c3ccc(F)cc3)CC2CCO)o1 (stereo unspecified)	GPR151 activ 12.6 | GPR151 conf act inactive | GPR119 ag inactive
N#Cc1cc(C(=O)c2cc(F)ccc2O)cn(C2CC2)c1=O	GPR151 activ 5.9 | GPR151 conf act inactive | GPR119 ag inactive
Cc1onc(-c2ccccc2Cl)c1C(=O)Nc1ccc(Cl)c(Cl)c1	none
CCOc1ccc(/C=C2/C(=O)NC(=O)N(Cc3ccc(F)cc3)C2=O)cc1	none
Cc1nc(SCc2cccc(Oc3ccccc3)c2)n[nH]1	GPR151 activ 7.9 | GPR151 conf act inactive | GPR119 ag inactive
COC(=O)c1ccc(NC(=O)Cn2cnc3c(cnn3-c3cccc(C)c3C)c2=O)cc1	GPR151 activ 8.8 | GPR151 conf act inactive | GPR119 ag inactive
CCN(CC)CCOc1ccc2c(c1)C(=O)c1cc(OCCN(CC)CC)ccc1-2	GPR151 activ 14.9, TEAD-YAP inh 49.6 | GPR151 conf act inactive | GPR119 ag inactive
CC(C)(C)OCC(O)CN1CCN(C(=O)c2ccccc2)CC1 (stereo unspecified)	none
Cc1ccc(NC(=O)C2C3C=CC4(O3)C2C(=O)N(CCC2=CCCCC2)C4C(=O)NC2CCCCC2)cc1 (stereo unspecified)	none
O=C(Cc1cccs1)N/N=C\c1ccc(O)c(O)c1	GPR151 activ 5.3 | GPR151 conf act inactive | GPR119 ag inactive
COc1ccc(NC(=O)c2ccoc2C)c(OC)c1	GPR151 activ 6.1 | GPR151 conf act inactive | GPR119 ag inactive
O=C(Nc1ccc([N+](=O)[O-])cc1Cl)c1ccccc1Cl	GPR151 activ 8.1 | GPR151 conf act inactive | GPR119 ag inactive
COc1ccccc1NC(=O)CCCc1nc(-c2ccc(C)cc2)no1	none
Cc1ccc(-n2c(SCC(=O)N3CCCC3)nc3c(sc(=S)n3-c3ccc(Cl)c(C)c3)c2=O)cc1	none
O=C(NCCCc1ccccc1)NCC1(CO)CC1	none
CCOc1ccc2nc(NCCCO)[nH]c2c1	none
Cc1ccc(N(CC(=O)N2CCCCCC2)S(=O)(=O)c2ccccc2)cc1C	GPR151 activ 5.8 | GPR151 conf act inactive | GPR119 ag inactive
Nc1cc(C(=O)OCC(=O)Nc2cccc(S(N)(=O)=O)c2)ccc1Cl	GPR151 activ 6.4 | GPR151 conf act inactive | GPR119 ag inactive
Cn1cnnc1SCCNC(=O)c1ccc(OCC(=O)C2CC2)cc1	GPR151 activ 6.9 | GPR151 conf act inactive | GPR119 ag inactive
COc1ccc(NC(=O)Nc2ccc(C(=O)N3CCCCC3)cc2)cc1	GPR151 activ 12 | GPR151 conf act inactive | GPR119 ag inactive
Nc1cccc(-c2nc3ccc(N)cc3[nH]2)c1	none
CCN1C(=O)/C(=C/c2cc(C)n(C3CCCC3)c2C)C(=O)NC1=S	GPR151 activ 6.3 | GPR151 conf act inactive | GPR119 ag inactive
CCOC(=O)c1c(C)n(C)c2c1cc(OC(=O)C(C)C)c1ccccc12	none
O=C(COc1ccccc1Br)NC1CCCCC1	none
CC(C)(C)NC(=O)c1ccc2c(c1)C(=O)N(Cc1ccccc1)C2=O	none
C=CCNS(=O)(=O)c1cccc(C(C)=O)c1	none
COc1ccc(C2C(C(=O)Nc3ccc(OC)cc3OC)CCC(=O)N2c2ccc(OC)cc2)cc1 (stereo unspecified)	none
NC(=O)c1ccc(-c2cccc(C(=O)NCCc3ccc(O)cc3)n2)cc1	GPR151 activ 5.4 | GPR151 conf act inactive | GPR119 ag inactive
COc1ccc(-c2cnn3c(NCc4ccco4)ccnc23)c(OC)c1	none
Cc1cc([N+](=O)[O-])ccc1-c1ccc(C(=O)NC(C)(C)C)o1	GPR151 activ 7.7 | GPR151 conf act inactive | GPR119 ag inactive
COc1ccc(N2C(=O)/C(=C/c3cccs3)C(=O)NC2=S)c(OC)c1	GPR151 activ 5.2 | GPR151 conf act inactive | GPR119 ag inactive
N#Cc1c(N)nc2c(c1-c1ccsc1)CCCC2	GPR151 activ 5.0 | GPR151 conf act inactive | GPR119 ag inactive
CC1CCCCN1Cc1ccc(C(=O)NCc2cnc3ccccc3c2)c(=O)[nH]1 (stereo unspecified)	GPR151 activ 11 | GPR151 conf act inactive | GPR119 ag inactive
CN1CCN(c2cc(-c3ccc(F)cc3)nc(-c3ccncc3)n2)CC1	none
COc1ccc2oc(C(=O)c3ccc(Cl)cc3)c(N)c2c1	none
CS(=O)(=O)c1ccc2c(c1)SC1=NC(C(F)(F)F)(C(F)(F)F)NC(=O)N12	none
CCOC(=O)N1CCN(C(=O)c2ccc(CN3CCC(Cc4ccccc4)CC3)cc2)CC1	GPR151 activ 4.9 | GPR151 conf act inactive | GPR119 ag inactive
COc1ccc(-c2cc(C(F)(F)F)n3ncc(C(=O)Nc4ccc(Cl)cc4Cl)c3n2)cc1OC	GPR151 activ 5.4 | GPR151 conf act inactive | GPR119 ag inactive
CC(C)CCn1nc(C(=O)NN)c2ccccc2c1=O	GPR151 activ 6.0 | GPR151 conf act inactive | GPR119 ag inactive
Nc1ncc(N=Nc2cccc(Br)c2)s1	none
